Source: PubChem BioAssay
In the library only some 8.8% were active in any assay of this set; here they are far more common.
KB-3-1 cytotox: KB-3-1 parental cell cytotoxicity; KB-3-1 viability, CellTiter-Glo ATP luminescence, 72 h; Potency, µM (series often up to 46.1 µM), actives largely listed as cytotoxic; 400,000 tested, 1.4% active; also: nearly all actives have a fitted effect of over 60% in size
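Parental KB-3-1 adenocarcinoma cells in phenol-red-free DMEM with 10% FBS were pin-treated with compounds at several concentrations, incubated 72 h at 37 °C, and viability read by CellTiter-Glo luminescence; concentration-effect curves were fitted after normalization.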
HT1080 IDH1KD tx: kills HT-1080 cells with IDH1 knockdown. 360,000 tested, 2% active. HT-1080 IDH1 knockdown viability, ATP luminescence, 48 h. Potency, µM (doses to about 46.1 µM), actives largely listed as cytotoxic
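IDH1KD HT-1080 cells, 750/well, RPMI + 5% FBS; compound pinned after 2 h settling; 48 h, 37 °C; CellTiter-Glo luminescence; % activity normalised to DMSO and no-cell wells; curves fitted, classed by r2 and efficacy.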
HT1080NT lethal: kills 2HG-producing HT-1080-NT fibrosarcoma cells | Potency, µM (doses to about 46.1 µM), hits mostly cytotoxic | AID 686970 | HT-1080-NT fibrosarcoma viability, CellTiter-Glo ATP luminescence, 48 h | 360,000 tested, 1.6% active;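 also: NT is the 2HG producing partner of a matched IDH1 knockdown line; nearly all actives have a fitted effect of over 55% in size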
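Read-out is CellTiter-Glo luminescence after 10 minutes at room temperature, following 48 hours' compound treatment of HT-1080-NT cells (750 cells/well, RPMI, 5% FBS, 37 degrees C).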
KB-V1 cytotox: KB-V1 MDR subline cytotoxicity. KB-V1 MDR cells viability, CellTiter-Glo, 72 h. Potency, µM (top dose mostly 46.1 µM), usual class: cytotoxic. 400,000 tested, 3.4% active. AID 1347076; also: nearly all actives have a fitted effect of over 60% in size
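Cytotoxicity toward P-gp-expressing KB-V1 cells was determined as loss of CellTiter-Glo luminescence after 72 h at 37 degrees C. Compounds were tested in quantitative HTS format across a concentration range, with curves fitted to normalized data.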
IL1B secr inh: inflammasome signaling inhibition, IL-1 beta readout. 360,000 tested, 4.7% active. activity change, % at 57.5 µM. THP-1 LPS/ATP IL-1B secretion, AlphaLISA, 16 h; stronger effect = lower value; in the data active = activity change below about -50%; inconclusive = mostly about -30% to -49%
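THP-1 cells pretreated 1 hr with compounds (up to 57.5 uM final), then stimulated with LPS (250 ng/mL final) plus ATP (1.25 mM final); secreted IL-1B measured by AlphaLISA after 16 hr, decreased signal indicating inhibition.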
A number is an active result; 0 = inactive; ? = inconclusive; - = not tested or not shown; ! = not active in a repeat. Unless noted, calls follow the shape of the dose curve; as a rule, active = well fitted curve in the direction sought with a large enough effect; inconclusive = small, poorly fitted or top-dose-only effect, or another doubt; inactive = no such curve, though single readings can be large; an effect the other way counts as inactive or inconclusive.

SMILES	KB-3-1 cytotox	HT1080 IDH1KD tx	HT1080NT lethal	KB-V1 cytotox	IL1B secr inh
Cc1cc2ccccc2n1CCNC(=O)C1CCCCC1	0	0	0	?	0
COc1ccc([N+](=O)[O-])cc1NC(=O)Cc1ccc(Cl)cc1	0	?	?	0	0
COc1ccc(C2CC(=O)N(Cc3ccc(F)cc3)c3ccccc3S2)cc1OC (stereo not drawn)	?	-	-	16.4µM	-
CCC(=O)NC(C)c1cc(Cl)c2cccnc2c1O (stereo not drawn)	8.2µM	-	-	0	-
CCCOc1ccc(C(=O)C(CN2CCOCC2)c2ccccc2)cc1 (stereo not drawn)	?	16.4µM	18.4µM	?	-96.9
COc1ccc(CCN2C(=O)C(Oc3ccccc3C)C2c2ccc3c(c2)OCO3)cc1OC (stereo not drawn)	?	0	0	0	?
CN(C)c1nc(C#N)nc(N2CCOCC2)n1	0	0	0	0	0
Cc1ccc(S(=O)(=O)N2CC3(O)CN(C(=O)OC(C)C)N(C(=O)OC(C)C)CC3(OC(=O)NC3CCCC3)C2)cc1 (stereo not drawn)	?	0	0	0	0
CC(=O)Nc1cc(-c2cccc(C(=O)NCCN(C)C)c2)cn2c(-c3ccccc3)cnc12	0	16.4µM	?	0	-53.4
O=C(Nc1nc(-c2ccc(Cl)cc2Cl)cs1)c1ccc(OCC2CCCO2)cc1 (stereo not drawn)	0	?	?	9.2µM	0
CC(C(=O)O)n1c2ccccc2c2cnn(C)c(=O)c21 (stereo not drawn)	0	0	0	0	0
Cc1ccc(Nc2nc(NCc3ccccc3)nc3ccsc23)c(C)c1	?	?	?	0	?
N#CC1=C(N)Oc2cc(N)ccc2C1c1cccnc1 (stereo not drawn)	?	0	0	0	0
c1ccc(-n2cnc3cc(NCc4cccs4)ccc32)cc1	?	0	?	10.3µM	0
CCOC(=O)c1c(S(=O)(=O)N2CCC(C(=O)Nc3ncccc3C)CC2)c(C)n(C)c1C	0	-	-	0	-
CC(OCC(O)CN(C)CCOc1ccccc1)c1ccc(Cl)cc1 (stereo not drawn)	0	0	0	16.4µM	0
CCc1ccc2[nH]c(=O)c(CN(CCN(C)C)C(=S)NCc3ccco3)cc2c1	0	?	0	0	-73.9
COc1ccccc1NC(=O)Cn1c([N+](=O)[O-])cnc1C	0	?	0	0	0
CC1CCc2c(sc(NC(=O)c3cc(-c4ccc(F)cc4)on3)c2C(N)=O)C1 (stereo not drawn)	0	-	-	0	-
CCN1CCN(CCNC(=O)c2cc(Cl)c(NC(=O)C3=C(C)OCCS3)cc2OC)CC1	0	0	?	0	0
O=C(CN1C(=O)/C(=C\c2cccc(Br)c2)Oc2ccccc21)NCCCN1CCOCC1	0	0	0	?	-52
NC(Cc1ccc(O)c([N+](=O)[O-])c1)C(=O)O (stereo not drawn)	0	0	0	0	0
CN(C)c1ccc(C=c2c3cc(O)ccc3n3c2cc(-c2ccccc2)[n+]3C)cc1	?	?	0	?	-105
NC(=NCCc1ccc(Cl)cc1)NS(=O)(=O)c1ccc(F)cc1	?	0	0	15µM	0
Cc1cccc(Cn2nc(C(C)(C)C)cc2C(=O)Nc2ccc(F)cc2)c1	?	?	?	?	-53.2
SMILES	KB-3-1 cytotox	HT1080 IDH1KD tx	HT1080NT lethal	KB-V1 cytotox	IL1B secr inh
COc1ccccc1-c1ccc2c(c1)C(C)(Cc1ccc(F)c(Cl)c1)C(=O)N2 (stereo not drawn)	?	?	?	?	0
O=C(NCCOc1ccccc1)c1cccc(S(=O)(=O)N2CCN(Cc3ccccc3)CC2)c1	0	0	0	?	0
Cc1nc2cc(F)ccc2n1C1CCN(C(=O)c2c(F)cccc2F)CC1	?	0	0	?	0
Cc1c(Cc2ccccc2)sc(NC(=O)/C=C/c2cccc3ccccc23)c1C(N)=O	9.2µM	33µM	13µM	?	0
CC(C)(C)c1cc(NCCCn2ccnc2)n2ncc(-c3ccccc3)c2n1	0	16µM	18µM	?	-97
Cc1cn2c(=O)cc(COc3ccc(NC(=O)COc4ccccc4)cc3)nc2s1	0	-	-	0	-
CC(C)(C)n1nnnc1CN1CCN(C(c2ccccc2)c2ccccc2)CC1	0	0	0	?	-55
O=C(NC(=S)Nc1ccc(CN2CCOCC2)cc1)c1ccco1	0	0	0	0	-
CC(C)Oc1ccc(C(CCNCc2ccc(O)cc2)c2ccccc2)cc1 (stereo not drawn)	?	?	?	18µM	-91
CCOc1cc2[nH]c(=O)n(CCC(=O)N3CCN(c4cccc(Cl)c4)CC3)c(=O)c2cc1OCC	0	-	-	0	-
NC(=S)n1[nH]c(-c2ccc([N+](=O)[O-])cc2)c(N=Nc2ccc(Cl)cc2)c1=O	18µM	4.1µM	2.6µM	0	-92
CCOC(=O)c1c(NC(=O)CN2CCCCC2)sc(CN(C)C)c1-c1ccccc1	0	0	0	0	-59.8
CCCCNc1c(-c2ccc(OC)c(SC(C)CC)c2)nc2ccc(C)cn12 (stereo not drawn)	?	?	20.6µM	18.4µM!	-99.6!
Cc1nc2ccccn2c1C(=O)N/N=C/c1ccc2c(c1)OCO2	?	0	0	18µM	0
O=C(c1ccco1)N1CCN(c2nc(C3CC3)nc3c2nnn3Cc2ccccc2Cl)CC1	?	0	0	?	-77
COc1ccc(-c2nc(S(=O)(=O)c3ccccc3)c(NCCCN3CCOCC3)o2)cc1	0	0	0	0	0
Cc1ccc2[nH]c(=O)c(CN(CCCN(C)C)C(=S)NCCc3ccccc3)cc2c1	?	18µM	18µM	0	-67
